Molecules are shown by their SMILES. Unmarked numbers belong to inactive results. Activity calls are given as the source filed them. The call rests on the fitted dose curve; in most records, active means well fitted curve in the direction sought with a large enough effect; inactive means no such curve, though single readings can be large or run the other way.

The test can be described thus: Retest of LOPAC molecules that induce DNA re-replication in MCF 10A normal breast cells. To be noted: MCF 10A DNA re-replication, Hoechst nuclear intensity, 48 h; series mostly up to 45.1 µM; activity change, positive = re-replication: at the top concentration. From the text:
NIH Molecular Libraries Probe Production Network [MLPCN] NIH Chemical Genomics Center [NCGC] MLPCN Grant: Fast Track K99 CA136555 Assay Provider: Melvin DePamphilis, NICHD, NIH Assay Overview Eukaryotic cells normally restrict genome duplication to once per cell division. When this process is aberrant, DNA re-replication occurs when cells reinitiate DNA replication before the first round of replication is complete. DNA re-replication induces the DNA damage response, arrests cell proliferation, and triggers apoptosis. The cell cycle components cyclin A, Cdt-1, Cdc6 and geminin are critical regulators of this process and their misregulation results in DNA re-replication in normal and cancer cells. To identify compounds that induce re-replication in normal cells, an image-based assay was used to measure DNA content of nuclei, as detected by the fluorescent DNA binding dye, Hoechst. Cell nuclei were imaged by a fluorescence scanning plate imager and compounds that induce DNA re-replication were identified by the increase of nuclei with elevated fluorescence intensity.
Assay Protocol Summary For screening, 250 cells in 5 uL/well were dispensed into black clear 1536-well plates (Aurora) using a solenoid-based dispenser. Following transfer of 23 nL compound or DMSO vehicle by a pin tool, the plates were incubated 48 hr at 37 C and 5% CO2. After addition of 1 uL/well Hoescht stain, the plates were incubated 40 min at 37 C, 5% CO2 and total intensity of fluorescent objects (nuclei) were enumerated by an Acumen Explorer Ex3 (TTP LabTech) fluorescence scanning plate imager (405 nm excitation, 500-530 nm emission). Keywords: NIH Roadmap, MLPCN, MLI, MLSMR, qHTS, NCGC, DNA replication, cancer
Regarding `COc1cc2c(cc1O)CC[C@@H]1[C@@H]2CC[C@]2(C)[C@@H](O)CC[C@@H]12`, the Potency is 4.76 µM (active). Still for that read-out and setting: in the case of `O=c1cc(-c2ccccc2)[nH]c2nc(Cl)ccc12` it was 5.34 µM (active). With `CCCCCCN(CCCCCC)C(=O)Cc1c(-c2ccc(F)cc2)[nH]c2ccccc12`, the “activity change, positive = re-replication” value was 29.6%.

`C[C@@H](Oc1ccc(Oc2cnc3ccc(Cl)cc3n2)cc1)C(=O)O`: the “activity change, positive = re-replication” value was -68.4%. In the case of `CC(=O)O[C@H]1C(=O)[C@@]2(C)C([C@H](OC(=O)c3ccccc3)[C@]3(O)C[C@H](OC(=O)[C@H](O)[C@@H](NC(=O)c4ccccc4)c4ccccc4)C(C)=C1C3(C)C)[C@]1(OC(C)=O)CO[C@@H]1C[C@@H]2O` (stereo not given in full), the Potency is 0.0534 µM (active).
